# ± gives the standard deviation.
# Experiments:
# Conditions in all cases: modulator concentration 10 µM
# [1] = system: RAW-Dual (murine macrophage reporter line); experiment: NF-kB reporter (SEAP) activity fold change vs agonist alone; higher = enhanced NF-kB activity
# Method in brief: (§1)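 In 384-well plates holding 50 000 RAW-Dual murine macrophage reporter cells per well, compound at 10 μM final was pre-incubated for 1 hour at 37 °C, after which a PRR agonist was added overnight. Supernatant SEAP read with QUANTI-Blue at 620 nm absorbance reported NF-κB, and Lucia luciferase read with QUANTI-Luc luminescence reported IRF. Fold change values come from dividing each reporter signal by the mean of agonist-only control wells on the same plate, averaged over replicate plates with propagated errors.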
# [2] = system: RAW-Dual (murine macrophage reporter line); experiment: IRF reporter (Lucia luciferase) activity fold change vs agonist alone; higher = enhanced IRF activity
# Method in brief: as §1
# [3] = system: RAW-Dual (murine macrophage reporter line); experiment: viability score (confluency relative to resting cells, overnight) (fraction); higher = more viable, active = viable (0.7 or more)
# Method in brief: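 RAW-Dual macrophages in 384-well plates were incubated overnight with compound, final concentration 10 μM. Confluency images from IncuCyte were processed in IncuCyte software into two masks covering all imaged wells. The viability score is each well's confluency relative to resting cells, and a compound met the cutoff when both masks exceeded 70% of resting cells.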
# [4] = agonist: CpG ODN 1826 0.5 ug/mL
Structure (SMILES),"NF-kB reporter [1, 4]",NF-kB reporter ([1]; agonist: LPS 0.1 ug/mL),NF-kB reporter ([1]; agonist: MPLA […]),IRF reporter ([2]; agonist: 3'3'-cGAMP 10 ug/mL),IRF reporter ([2]; agonist: LPS 0.1 ug/mL),IRF reporter ([2]; agonist: MPLA […]),viability score [3]
O=C(O)CC(C(=O)O)N1C(=O)C(=C2C(=O)Nc3ccc(Br)cc32)SC1=S (centres undefined),0.775 ± 0.28,1.05 ± 0.11,0.837 ± 0.069,0.894 ± 0.036,1.24 ± 0.15,1.59 ± 0.4,0.995 (active)
CS(=O)(=O)O.N#CC1(c2ccc(NC(=O)c3cccnc3NCc3ccncc3)cc2)CCCC1,0.394 ± 0.03,0.69 ± 0.033,0.547 ± 0.052,0.396 ± 0.019,1 ± 0.074,0.99 ± 0.083,0.992 (active)
CC(=NNC(=O)CSc1nc2ccccc2n1Cc1ccccc1)c1ccc(Cl)cc1,0.846 ± 0.068,0.923 ± 0.089,1 ± 0.1,0.979 ± 0.046,1.4 ± 0.081,1.36 ± 0.16,1.02 (active)
Cc1ccc(-c2nc(O)nc3ccccc23)cc1,1.28 ± 0.37,1.11 ± 0.086,1.07 ± 0.086,0.786 ± 0.054,0.967 ± 0.14,0.966 ± 0.11,0.931 (active)
OCCN(CCO)c1nc(N2CCCCC2)c2nc(N(CCO)CCO)nc(N3CCCCC3)c2n1,1.58 ± 0.22,1.39 ± 0.35,1.06 ± 0.07,0.502 ± 0.022,1.18 ± 0.18,1.28 ± 0.17,0.984 (active)
N#Cc1cc(OC2CCSC2)nc2ccccc12 (centres undefined),1.04 ± 0.067,1.05 ± 0.095,1.18 ± 0.065,0.935 ± 0.071,0.959 ± 0.045,1.15 ± 0.16,1 (active)
C=CCN1C(=O)C(=C2C(=O)N(Cc3ccccc3F)c3ccccc32)SC1=S,1.09 ± 0.1,1.02 ± 0.079,1.01 ± 0.062,0.904 ± 0.039,1.37 ± 0.18,1.13 ± 0.19,1.01 (active)
CN1c2ccccc2-c2ccccc2C12C=Cc1cc([N+](=O)[O-])ccc1O2 (centres undefined),0.385 ± 0.021,0.916 ± 0.1,0.879 ± 0.07,1.09 ± 0.07,1.27 ± 0.2,1.1 ± 0.12,0.999 (active)
Cc1ccc2[nH]c(=O)c(-c3cc(-c4ccccc4)c4ccccc4n3)c(-c3ccccc3)c2c1,0.938 ± 0.081,1.1 ± 0.11,0.816 ± 0.051,1.08 ± 0.037,1.17 ± 0.19,1.04 ± 0.072,1.02 (active)
CCCCCCCCc1ccc(CCC(N)(CO)CO)cc1.Cl,0.687 ± 0.18,0.685 ± 0.047,1.55 ± 0.2,0.172 ± 0.019,0.673 ± 0.072,0.615 ± 0.15,0.513 (inactive)
Cc1cnc2c(c1N1CCC(Cc3ccccc3)CC1)c(=O)n(C)c(=O)n2C,0.97 ± 0.06,1.08 ± 0.084,0.996 ± 0.051,1.06 ± 0.044,1.01 ± 0.088,1.07 ± 0.26,0.999 (active)
CNC(=O)c1cc(Oc2ccc(NC(=O)Nc3ccc(Cl)c(C(F)(F)F)c3)c(F)c2)ccn1.O,0.151 ± 0.012,0.0887 ± 0.0079,0.42 ± 0.035,0.0171 ± 0.0034,0.0276 ± 0.0016,0.0325 ± 0.0049,0.448 (inactive)
Cc1ccc(C(=O)N2N=C(c3ccncc3)CC2(O)C(F)(F)F)cc1 (centres undefined),0.764 ± 0.062,0.831 ± 0.12,0.985 ± 0.097,0.86 ± 0.043,1.26 ± 0.081,1.29 ± 0.14,1.01 (active)
CC(NCCC(c1ccccc1)c1ccccc1)c1ccccc1.Cl (centres undefined),0.274 ± 0.11,0.64 ± 0.047,0.67 ± 0.075,0.735 ± 0.058,0.929 ± 0.13,1 ± 0.13,0.204 (inactive)
CNC1CCC(c2ccc(Cl)c(Cl)c2)c2ccccc21.Cl (centres undefined),0.571 ± 0.096,0.765 ± 0.097,1.11 ± 0.25,0.52 ± 0.016,1.94 ± 0.19,2.12 ± 0.33,0.661 (inactive)
Nc1ccn([C@H]2CC[C@@H](CO)O2)c(=O)n1,1.05 ± 0.13,1.1 ± 0.081,1.02 ± 0.09,1.03 ± 0.088,0.976 ± 0.06,1.02 ± 0.081,0.995 (active)
COc1ccc(N(CC(=O)NCCSCc2cccc(Cl)c2)S(C)(=O)=O)cc1Cl,0.917 ± 0.073,0.98 ± 0.065,0.831 ± 0.05,1.11 ± 0.031,1.08 ± 0.12,0.974 ± 0.098,1 (active)
Nc1nc(N)c2nc(-c3ccccc3)c(N)nc2n1,0.861 ± 0.15,1.03 ± 0.17,0.891 ± 0.056,0.56 ± 0.017,1.17 ± 0.27,1.18 ± 0.18,0.92 (active)
COc1ccc(C(=O)Nc2sc3c(c2C(N)=O)CCCC3)cc1OC,0.866 ± 0.067,1.01 ± 0.056,1.09 ± 0.029,0.694 ± 0.038,0.942 ± 0.12,1.08 ± 0.14,0.998 (active)
c1coc(CNc2nc(-c3ccncc3)cs2)c1,0.857 ± 0.073,0.863 ± 0.13,1.25 ± 0.11,0.492 ± 0.03,1.12 ± 0.08,1.14 ± 0.097,0.981 (active)
CC1(C)CC(=O)C2=C(C1)OC(N)=C(C#N)C21C(=O)Nc2ccc(Br)cc21 (centres undefined),0.954 ± 0.077,1.05 ± 0.08,0.955 ± 0.057,0.967 ± 0.032,1.18 ± 0.1,1.03 ± 0.096,1.01 (active)
CC(Oc1cccc(Cl)c1)C(=O)Nc1nncs1 (centres undefined),0.999 ± 0.082,0.972 ± 0.054,0.967 ± 0.058,0.947 ± 0.023,1.28 ± 0.18,1.05 ± 0.2,1.01 (active)
Cc1ccc(-c2ccc3nnc(CCC(=O)NCc4ccc(C(F)(F)F)cc4)n3n2)cc1C,0.671 ± 0.041,1.04 ± 0.086,1.04 ± 0.07,0.747 ± 0.047,1.15 ± 0.23,1.16 ± 0.41,0.94 (active)
O=C(C=Cc1ccc(Cl)c(Cl)c1)c1ccc2ccccc2c1O,1.09 ± 0.1,1.06 ± 0.07,0.935 ± 0.085,0.96 ± 0.041,1.57 ± 0.23,1.25 ± 0.077,1.01 (active)
COc1ccc(CC(=O)N2CCCc3ccccc32)cc1OC,0.909 ± 0.078,0.778 ± 0.054,1.01 ± 0.09,0.973 ± 0.046,1.41 ± 0.1,1.6 ± 0.17,1.02 (active)
COc1c(-c2ccc3cc(NS(C)(=O)=O)ccc3c2)cc(-n2ccc(=O)[nH]c2=O)cc1C(C)(C)C,0.43 ± 0.1,1.02 ± 0.056,0.827 ± 0.093,0.774 ± 0.043,1.2 ± 0.29,1.2 ± 0.15,1.01 (active)
CC[C@H](C)C(=O)O[C@H]1C[C@@H](C)C=C2C=C[C@H](C)[C@H](CC[C@@H]3C[C@@H](O)CC(=O)O3)[C@H]21,2.37 ± 0.12,1.5 ± 0.12,1.77 ± 0.078,0.639 ± 0.058,0.795 ± 0.055,0.776 ± 0.17,0.238 (inactive)

# From the supplement of paper PMC10646978
